# This is a sample that favours compounds with a hit; in the whole collection about 9.3% have one here.
# Rab9 promoter act – Rab9 promoter activation | Potency, µM (top dose mostly 9.22 µM), for inactives: at the highest dose activation, negative = inhibition, most hits filed as activators | 2.8% of 320,000 active | Huh7 Rab9 promoter-luciferase reporter, luminescence, 24 h; further: % of control where 0% means no effect; nearly all actives have a fitted effect of over 60% in size
#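 Huh7 cells stably carrying Rab9 promoter–luciferase reporter, plated 1500 cells/well, compound added after 2 h and incubated 24 h at 37 °C; luciferase luminescence then read after 10 min with detection reagent.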
# ELG1 genotox – genotoxicity induction in ELG1-luciferase HEK293T cells; HEK293T ELG1-luciferase reporter, luminescence, 16 h; Potency, µM (top dose mostly 46 µM), inactives show at the top dose activity change, positive = activation, hits mostly activators; 1.3% of 330,000 active; AID 504466; further: % of control where 0% means no effect; nearly all actives have a fitted effect of over 60% in size
#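 16 hr compound incubation (37 °C, 5% CO2) of HEK293T cells carrying luciferase-tagged ELG1; luciferase then measured by ONE-Glo luminescence after 30 min at RT.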
# FLuc counter – firefly luciferase modulation, counter-screen for miR-21 project; 6.9% of 360,000 active; P08659; purified FLuc, Km substrates, luminescence inhibition; AID 588342; Potency, µM (highest dose often 57.5 µM), without a hit: at the highest dose activity change, negative = inhibition, hits mostly inhibitors;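 further: plate controls were vehicle for no effect and reference inhibitor for full effect; nearly all actives have a fitted effect of over 55% in size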
# Target sequence (P08659 whole entry, looked up): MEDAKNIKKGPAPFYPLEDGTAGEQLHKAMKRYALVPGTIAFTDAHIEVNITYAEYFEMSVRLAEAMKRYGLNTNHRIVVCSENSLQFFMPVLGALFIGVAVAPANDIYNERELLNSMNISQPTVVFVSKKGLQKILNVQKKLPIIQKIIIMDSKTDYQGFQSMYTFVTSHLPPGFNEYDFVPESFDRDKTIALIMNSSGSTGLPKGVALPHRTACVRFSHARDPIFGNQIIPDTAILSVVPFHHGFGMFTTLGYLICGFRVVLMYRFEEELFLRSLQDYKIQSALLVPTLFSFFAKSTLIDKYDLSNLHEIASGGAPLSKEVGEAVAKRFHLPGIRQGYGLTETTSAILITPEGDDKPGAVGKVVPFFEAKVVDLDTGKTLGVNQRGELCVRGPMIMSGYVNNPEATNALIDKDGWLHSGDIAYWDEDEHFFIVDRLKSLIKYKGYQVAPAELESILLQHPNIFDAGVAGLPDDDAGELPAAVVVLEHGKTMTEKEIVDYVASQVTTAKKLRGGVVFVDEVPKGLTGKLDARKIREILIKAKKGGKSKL
#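 Purified P. pyralis luciferase, 10 nM final, with Km-level 10 uM D-luciferin and 10 uM ATP in 50 mM Tris acetate pH 7.5, 10 mM Mg acetate, 0.01% Tween-20, 0.05% BSA; 6-point qHTS titration about 60 µM downward; luminescence read.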
# NPC1 prom act – activates the NPC1 promoter; Huh7 NPC1 promoter luciferase reporter, 24 h; Potency, µM (titrated, usually from 9.22 µM), inactives show at the highest dose activation, actives largely listed as activators; 2.4% of 320,000 active; further: % of control where 0% means no effect; nearly all actives have a fitted effect of over 60% in size
#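 Huh7 cells stably carrying NPC1 promoter–luciferase, plated in Opti-MEM with 10% FBS for 2 h, were exposed to compound in DMSO for 24 h at 37 °C; luciferase reagent was added for 10 min and luminescence read.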
# ELG1 DNA repair – ELG1-dependent DNA repair inhibition | HEK293T ELG1-luciferase reporter, luminescence, 16 h; DNA damage induced by 5-fluorouridine | Potency, µM (series often up to 46.1 µM), inactives show at the top dose activity change, negative = inhibition, usual class: inhibitors | 2.3% of 330,000 active; further: on the % scale 0 is the no-effect control and ±100 the full control effect; nearly all actives have a fitted effect of over 55% in size
#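 Step one: seed 2,000 cells per well. Step two: pin-transfer compound or DMSO alongside 5-fluorouridine. Step three: incubate 16 hr, 37 °C, 5% CO2. Step four: add ONE-Glo, wait 30 min, read luminescence.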
# SMN2 splice enh – enhancers of SMN2 splice variant expression; AID 1458; 2.8% of 210,000 active; Potency, µM (doses to about 46.1 µM), for the others: at the highest dose activity change, positive = activation, hits mostly activators; HEK293 SMN2-luciferase splicing reporter, luminescence, 30-36 h; further: % of control where 0% means no effect; nearly all actives have a fitted effect of over 55% in size
#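 qHTS luciferase splicing reporter: luminescence rises when SMN2 exon 7 is included in transfected HEK293 cells. Compound exposure lasted 30-36 h at 37C, with 4.5 mM final sodium butyrate as control, followed by a ONE-Glo read.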
# An asterisk follows results filed as active; ? = inconclusive; · = not tested or not shown; [ ] = another dose, or the depositor's remark. The call rests on the fitted dose curve; in most records, active means well fitted curve in the direction sought with a large enough effect; inconclusive means small, poorly fitted or top-dose-only effect, or another doubt; inactive means no such curve, though single readings can be large; an effect the other way counts as inactive or inconclusive. Potency means the concentration at half of the fitted maximal effect.
SMILES,Rab9 promoter act,ELG1 genotox,FLuc counter,NPC1 prom act,ELG1 DNA repair,SMN2 splice enh
Cc1ccc(-n2nc3c(=O)n(CCCC(=O)NCc4ccccc4Cl)nc(C)c3c2C)cc1,-1%,-7%,?,-4%,?,·
Cc1ccc(Cc2nnc3n(-c4ccccc4)nc(C(=O)c4ccccc4)n3c2=O)cc1,-13%,-7%,3%,-22%,21µM*,·
COc1ccccc1NS(=O)(=O)c1cc(NC(=O)Cc2n[nH]c(=O)c3ccccc23)ccc1Cl,·,-9%,·,·,23µM*,·
COC(=O)c1c(C)[nH]c(O)c1C=Nc1ccc(C(C)C)cc1,?,?,8.5µM*,?,?,14%
CC1(C)CC(=O)C2=C(C1)Nc1ccccc1N=C2,-3%,11%,6.7µM*,-1%,6%,?
Cc1cccc(OCC(=O)NNC(=O)c2ccccc2OCc2c(C)noc2C)c1,0%,1%,-9%,-1%,-3%,·
NC(=O)c1cc(S(=O)(=O)NCC2CCC(C(=O)Nc3ccc(Cl)cc3)CC2)cs1 (stereo unspecified),·,·,1%,·,·,·
Cc1c(C)n(Cc2ccccc2)c2ccc(C(=O)NCc3ccc(OC(C)C)cc3)cc12,·,·,-8%,·,·,·
N#Cc1c(-c2ccccc2)c(C#N)c2nc3ccccc3n2c1N,-9%,1%,3%,-3%,-15%,-12%
Nc1nc(Nc2cccc(C(F)(F)F)c2)sc1C(=O)c1ccccc1,·,·,-1%,·,·,·
O=c1c2c(nc3cc(-c4ccc(F)cc4)[nH]n13)CCC2,3.2µM*,18µM*,8.5µM*,2.5µM*,?,7.1µM*
Cc1ccc(CN(C(=O)COc2ccc(C(C)(C)C)cc2)C2CCS(=O)(=O)C2)o1 (stereo unspecified),·,·,-10%,·,·,-31%
O=c1ccc2c(OCCCCc3ccccc3)c3ccoc3cc2o1,2%[46.1 µM],·,·,-1%[46.1 µM],·,-17%
COc1ccc(C(=O)COC(=O)c2ccccc2O)c(OC)c1,3.5µM*,?,6µM*,?,?,·
C=C1C(CCl)(CCl)C2(Cl)C(Cl)C(Cl)C1(Cl)C2(Cl)Cl (stereo unspecified),·,·,·,·,·,-5%
CN(C)c1cccc(C(=O)N2CCCC(CCC(=O)NCc3ccccc3F)C2)c1 (stereo unspecified),14%,0%,-10%,1%,?,·
CCOC(=O)N1CCC(NS(=O)(=O)c2ccc(C)c(Cl)c2)CC1,-10%,-4%,-2%,0%,16µM*,·
Cc1ccc(C(=O)Nc2ccc(Cl)cn2)cc1,?,2.3µM*,1.3µM*,9%,?,7.9µM*
O=C(COc1ccccc1[N+](=O)[O-])Nc1ccc(N2CCN(C(=O)c3cccs3)CC2)cc1,-8%,-16%,-2%,-14%,18µM*,·
O=C(O)/C=C/c1ccc(/C=C/C(=O)O)cc1,·,·,·,·,·,8%
COc1ccc(N(CC(=O)NCCSC2CCCCC2)S(=O)(=O)c2ccccc2)cc1OC,-3%,-6%,0%,-2%,-25%,·
CCOC(=O)C1(Cc2ccccc2Cl)CCN(C(=O)CN2CCOC2=O)CC1,3.5µM*,?,11µM*,?,?,·
CC1CCCN(c2oc(-c3cccc4ccccc34)nc2C#N)C1 (stereo unspecified),?,?,5.4µM*,?,?,-12%
CCN1C(=O)c2ccccc2S(=O)c2ccc(C(=O)N3CCN(c4ccccc4OC)CC3)cc21 (stereo unspecified),·,·,1%,·,·,-2%
COC(=O)c1cc(/C=C/c2ccccc2)[nH]n1,?,17%,17µM*,?,?,·
SMILES,Rab9 promoter act,ELG1 genotox,FLuc counter,NPC1 prom act,ELG1 DNA repair,SMN2 splice enh
COc1cc(/C=C/[N+](=O)[O-])ccc1OCc1cccc(C(=O)O)c1,1.3µM*,?,0.21µM*,1µM*,?,1.3µM*
Cc1ccc(N2C(=O)N(Cc3cc(=O)n4ccccc4n3)c3ccccc3S2(=O)=O)cc1Cl,·,·,0%,·,·,·
Cc1csc(NC(=O)c2cc3ccccc3o2)n1,1.4µM*,?,0.95µM*,?,?,·
COc1ccc(CNC(=O)C2COc3ccccc3O2)cc1 (stereo unspecified),?,14%,?,?,?,13µM*
CN(c1ccc(O)cc1)S(=O)(=O)c1ccc2ccccc2c1,4µM*,?,19µM*,?,?,·
C=C[C@@]1(C)CCC(/C(C)=C/C=C/C(C)(C)O)C[C@@H]1C(=C)C (stereo partly specified),·,-3%,·,·,8%,·
CSc1ccccc1OCc1cc(C(=O)N2CCCC2c2nonc2C)no1 (stereo unspecified),2.2µM*,?,8.5µM*,2µM*,?,·
N#C/C(=C/c1cccs1)c1ccccn1,4.5µM*,?,12µM*,2.8µM*,?,·
Cc1c(C=O)c(=O)n(-c2ccccc2)n1C,-2%,-13%,1%,2%,3%,5%
O=C(Nc1c(Cl)cccc1Cl)c1ccc(-c2ccccc2)cc1,8%,-1%,2%,21%,17%,-6%
O=C(Nc1cccnc1Cl)c1ccc2c(Cl)c3c(nc2c1)CCC3,0.71µM*,2.3µM*,0.85µM*,1µM*,?,?
CCOC(=O)CCSc1nc(C)c2ccccc2n1,4%,?,?,-2%,?,-3%
CS/C(N)=N/N=C/c1cc(Br)cc(Br)c1O,2%,3%,27µM*,-1%,1%,·
CCCCn1nc(NC(=O)c2cccs2)c2cc3ccccc3nc21,18%,-8%,24µM*,-2%,?,·
CCOc1ccc(OCc2ccc(C(=O)N3CCCC3)o2)cc1,5%,6%,?,?,12%,7%
Cc1noc(C)c1C(=O)Nc1cc(S(=O)(=O)N2CCCCC2)ccc1N(C)C,-4%,1%,-1%,-5%,10%,·
CC(C)Cn1c(N)c(C(=O)COC(=O)c2ccc3c(c2)OCCO3)c(=O)n(C)c1=O,-15%,-6%,?,-6%,7.1µM*,-74%
CCOC(=O)c1sc2ncn(CC(=O)Nc3cc(Cl)ccc3C)c(=O)c2c1C,·,·,3%,·,·,13%
O=C(N/N=C(\Cc1ncc[nH]1)c1ccccc1)c1cccnc1,-6%,5%,4%,-5%,9.2µM*,·
CC(C)(C)C(=O)Nc1nc2ccc(S(C)(=O)=O)cc2s1,1.8µM*,6%,?,?,?,7.9µM*
COc1cccc(-n2c(=O)c3sccc3n(CC(=O)NCC3CCCO3)c2=O)c1 (stereo unspecified),0%,6%,4%,-1%,-7%,·
COc1ccc(OC)c(NC(=O)CSc2nc(N3CCOCC3)nc(N3CCOCC3)n2)c1,6%,7%,4%,-5%,-19%,·
Cc1cccc(OCC(=O)O/N=C(\N)c2ccccn2)c1C,?,?,9.5µM*,?,?,?

# Screening results from PubChem.
